{"source": "PubChem BioAssay (EPA / NIEHS)", "note": "Where “and” joins values, the source holds several entries; their conditions need not be identical. Equal values may be shown once. Results filed as inconclusive are left out. Calls of active or inactive are those of the source. Rule for the calls: active = hit-call score of the fitted dose curve at least 0.9, where 1 is the maximum; inconclusive = response in the unintended direction; inactive = score below 0.9.", "data": [{"target": "Muscarinic acetylcholine receptor M5 (Homo sapiens) (UniProt P08912)", "sequence (P08912 whole entry, looked up)": "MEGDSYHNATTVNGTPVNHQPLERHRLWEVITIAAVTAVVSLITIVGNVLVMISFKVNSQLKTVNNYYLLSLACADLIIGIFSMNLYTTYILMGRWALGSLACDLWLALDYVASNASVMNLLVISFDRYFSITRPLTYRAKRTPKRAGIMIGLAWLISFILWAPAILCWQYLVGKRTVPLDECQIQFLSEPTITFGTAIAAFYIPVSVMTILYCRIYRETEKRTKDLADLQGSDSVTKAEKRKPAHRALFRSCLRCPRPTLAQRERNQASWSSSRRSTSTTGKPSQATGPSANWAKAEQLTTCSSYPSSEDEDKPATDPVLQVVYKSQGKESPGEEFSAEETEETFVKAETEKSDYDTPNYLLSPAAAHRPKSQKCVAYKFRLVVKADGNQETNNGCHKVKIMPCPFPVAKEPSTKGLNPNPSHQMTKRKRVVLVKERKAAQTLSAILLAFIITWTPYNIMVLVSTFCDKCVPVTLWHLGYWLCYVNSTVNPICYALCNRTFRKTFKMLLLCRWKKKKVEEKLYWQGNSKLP", "test": "NVS_GPCR_hM5: NovaScreen (NVS) G Protein-Coupled Receptor Assay for human Muscarinic, M5 Receptor (AID 2283275)", "summary_of_the_method": "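Radioligand displacement on CHO-derived membrane preparations, 1 h, filter-based scintillation counting. Single-concentration duplicate screen at 25 uM; hits (e.g. 30% inhibition) retested in singleton concentration-response up to 50 uM. Loss of binding fitted versus DMSO.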", "values": [{"smiles": "O=C(Nc1ccc2[nH]ccc2c1)c1cc2cc(F)ccc2n1Cc1cccc(F)c1", "outcome": "inactive"}, {"smiles": "CCC(=O)C(CC(C)N(C)C)(c1ccccc1)c1ccccc1", "note": "(configuration not stated)", "AC50": "4.57 µM (active)"}, {"smiles": "C=C(C)C(=O)[O][Sn]([CH2]CCC)([CH2]CCC)[CH2]CCC", "AC50": "1.23 µM (active)"}, {"smiles": "CCN1CCC2(CC1)COc1cc3c(cc12)N(C(=O)c1ccc(-c2ccc(-c4nnc(C)o4)cc2C)cc1)CC3", "AC50": "2.03 µM (active)"}, {"smiles": "CC(=O)[O][Hg][c]1ccccc1", "AC50": "0.591 µM (active)"}]}, {"target": "human Neuropeptide Receptor Y1 (NPY1), NPY1R (gene 4886) (UniProt P25929)", "sequence (P25929 whole entry, looked up)": "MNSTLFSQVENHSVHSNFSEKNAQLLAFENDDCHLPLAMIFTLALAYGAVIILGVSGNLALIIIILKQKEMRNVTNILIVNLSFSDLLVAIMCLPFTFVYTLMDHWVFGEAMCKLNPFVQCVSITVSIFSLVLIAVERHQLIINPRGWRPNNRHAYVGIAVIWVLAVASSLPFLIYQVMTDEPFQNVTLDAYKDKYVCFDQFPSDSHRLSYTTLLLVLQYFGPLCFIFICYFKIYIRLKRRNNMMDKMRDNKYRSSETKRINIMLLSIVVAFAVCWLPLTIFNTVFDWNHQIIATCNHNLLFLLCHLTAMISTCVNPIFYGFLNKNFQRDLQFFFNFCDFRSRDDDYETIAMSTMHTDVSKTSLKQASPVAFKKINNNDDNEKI", "test": "NVS_GPCR_hNPY1: NovaScreen (NVS) G Protein-Coupled Receptor Assay for human Neuropeptide Receptor Y1 (NPY1) (AID 2283276)", "summary_of_the_method": "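Cell-free radioligand binding using receptor extracted from SK-N-MC cells, 1 h incubation, filter-based scintillation counting. Primary screen single concentration 25 uM in duplicate; actives followed in concentration series. Loss of bound signal scored versus DMSO.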", "values": [{"smiles": "Oc1cccc2cccnc12", "outcome": "inactive"}, {"smiles": "C=C(C)C(=O)[O][Sn]([CH2]CCC)([CH2]CCC)[CH2]CCC", "AC50": "1.14 µM (active)"}, {"smiles": "CC(=O)[O][Hg][c]1ccccc1", "AC50": "0.51 µM (active)"}]}, {"target": "human Neurokinin, NK2 Receptor, TACR2 (gene 6865) (UniProt P21452)", "sequence (P21452 whole entry, looked up)": "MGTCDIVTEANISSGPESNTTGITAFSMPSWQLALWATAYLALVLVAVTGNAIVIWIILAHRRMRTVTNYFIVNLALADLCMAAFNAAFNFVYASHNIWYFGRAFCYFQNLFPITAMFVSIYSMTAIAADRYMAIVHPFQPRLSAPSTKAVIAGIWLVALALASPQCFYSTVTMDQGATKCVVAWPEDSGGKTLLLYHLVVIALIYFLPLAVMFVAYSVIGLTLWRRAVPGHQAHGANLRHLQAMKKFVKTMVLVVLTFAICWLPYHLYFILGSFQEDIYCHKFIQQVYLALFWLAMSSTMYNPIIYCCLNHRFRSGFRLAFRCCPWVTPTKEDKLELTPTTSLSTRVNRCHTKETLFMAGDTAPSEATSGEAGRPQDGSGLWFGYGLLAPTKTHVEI", "test": "NVS_GPCR_hNK2: NovaScreen (NVS) G Protein-Coupled Receptor Assay for human Neurokinin, NK2 Receptor (AID 2283278)", "summary_of_the_method": "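Cell-free radioligand binding using receptor protein extracted from CHO cells; readings taken 4 hours after chemical dosing by filter-based scintillation counting. Primary screen ran single concentration (25 uM) in duplicate; actives followed up in concentration series, loss-of-signal versus DMSO baseline.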", "values": [{"smiles": "CC12CC1(C)C(=O)N(c1cc(Cl)cc(Cl)c1)C2=O", "note": "(configuration not stated)", "outcome": "inactive"}, {"smiles": "COP(=S)(OC)Oc1ccc(S(=O)(=O)N(C)C)cc1", "outcome": "inactive"}, {"smiles": "Nc1cccc2ccccc12", "AC50": "4.28 µM (active)"}, {"smiles": "Oc1cccc2cccnc12", "AC50": "4.96 µM (active)"}, {"smiles": "COP(=S)(OC)Oc1ccc(Sc2ccc(OP(=S)(OC)OC)cc2)cc1", "outcome": "inactive"}, {"smiles": "C=C(C)C(=O)[O][Sn]([CH2]CCC)([CH2]CCC)[CH2]CCC", "AC50": "0.977 µM (active)"}, {"smiles": "CC(C)(C)c1cc(O)ccc1O", "AC50": "16.3 µM (active)"}, {"smiles": "Nc1ncc([N+](=O)[O-])s1", "outcome": "inactive"}, {"smiles": "CC(=O)[O][Hg][c]1ccccc1", "AC50": "0.52 µM (active)"}, {"smiles": "CC(C)(C)CC(C)(C)c1ccc(O)cc1", "AC50": "25 µM (active)"}, {"smiles": "COP(=S)(OC)Oc1cc(Cl)c(Cl)cc1Cl", "outcome": "inactive"}]}, {"target": "human Opioid Receptor Delta 1 (Opiate D1), OPRD1 (gene 4985) (UniProt P41143)", "sequence (P41143 whole entry, looked up)": "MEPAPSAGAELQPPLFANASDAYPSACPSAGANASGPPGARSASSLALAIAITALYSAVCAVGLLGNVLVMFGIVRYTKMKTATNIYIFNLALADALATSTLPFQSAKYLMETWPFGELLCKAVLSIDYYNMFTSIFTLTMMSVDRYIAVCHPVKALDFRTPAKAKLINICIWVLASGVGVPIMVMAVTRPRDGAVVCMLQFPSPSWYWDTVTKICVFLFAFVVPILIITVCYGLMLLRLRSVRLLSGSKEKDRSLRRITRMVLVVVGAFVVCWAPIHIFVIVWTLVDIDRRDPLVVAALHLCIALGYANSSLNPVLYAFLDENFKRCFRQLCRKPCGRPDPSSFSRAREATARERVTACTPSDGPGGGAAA", "test": "NVS_GPCR_hOpiate_D1: NovaScreen (NVS) G Protein-Coupled Receptor Assay for human Opioid Receptor Delta 1 (Opiate D1) (AID 2283280)", "summary_of_the_method": "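Radioligand displacement on membranes from CHO cells expressing the receptor, read by filter scintillation counting 1 h after dosing. Duplicate single-point screen at 25 uM, then concentration series for actives; loss of signal versus DMSO.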", "values": [{"smiles": "C=C(C)C(=O)[O][Sn]([CH2]CCC)([CH2]CCC)[CH2]CCC", "AC50": "0.761 µM (active)"}, {"smiles": "O=C(O)C(F)(F)C(F)(F)C(F)(F)C(F)(F)C(F)(F)C(F)(F)C(F)(F)C(F)(F)C(F)(F)C(F)(F)F", "AC50": "10.7 µM (active)"}, {"smiles": "CC(=O)[O][Hg][c]1ccccc1", "AC50": "0.848 µM (active)"}, {"smiles": "CC(C)(C)CC(C)(C)c1ccc(O)cc1", "AC50": "8.28 µM (active)"}]}, {"target": "human Purinergic Receptor P2Y, P2RY1 (gene 5028) (UniProt P47900)", "sequence (P47900 whole entry, looked up)": "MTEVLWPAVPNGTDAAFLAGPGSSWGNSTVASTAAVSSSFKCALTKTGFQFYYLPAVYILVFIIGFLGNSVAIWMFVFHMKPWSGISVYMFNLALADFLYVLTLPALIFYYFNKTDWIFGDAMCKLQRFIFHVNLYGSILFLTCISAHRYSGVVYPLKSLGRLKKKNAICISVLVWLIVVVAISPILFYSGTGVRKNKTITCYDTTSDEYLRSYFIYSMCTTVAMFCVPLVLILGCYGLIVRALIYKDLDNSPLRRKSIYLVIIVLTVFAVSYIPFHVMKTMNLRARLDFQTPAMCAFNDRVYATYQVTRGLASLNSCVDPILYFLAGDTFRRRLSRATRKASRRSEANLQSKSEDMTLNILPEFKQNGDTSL", "test": "NVS_GPCR_hPY2: NovaScreen (NVS) G Protein-Coupled Receptor Assay for human Purinergic Receptor P2Y (AID 2283281)", "summary_of_the_method": "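Cell-free radioligand binding using U937-derived protein, 1 h after dosing, filter-based scintillation counting. Screened in duplicate at 25 uM; actives rerun as concentration-response up to 50 uM; loss of signal versus DMSO.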", "values": [{"smiles": "COP(=S)(OC)Oc1ccc(Sc2ccc(OP(=S)(OC)OC)cc2)cc1", "outcome": "inactive"}, {"smiles": "CC(=O)[O][Hg][c]1ccccc1", "AC50": "5.96 µM (active)"}, {"smiles": "CC(C)(C)CC(C)(C)c1ccc(O)cc1", "outcome": "inactive"}]}, {"target": "human Thromboxane A2 Receptor (TXA2), TBXA2R (gene 6915) (UniProt P21731)", "sequence (P21731 whole entry, looked up)": "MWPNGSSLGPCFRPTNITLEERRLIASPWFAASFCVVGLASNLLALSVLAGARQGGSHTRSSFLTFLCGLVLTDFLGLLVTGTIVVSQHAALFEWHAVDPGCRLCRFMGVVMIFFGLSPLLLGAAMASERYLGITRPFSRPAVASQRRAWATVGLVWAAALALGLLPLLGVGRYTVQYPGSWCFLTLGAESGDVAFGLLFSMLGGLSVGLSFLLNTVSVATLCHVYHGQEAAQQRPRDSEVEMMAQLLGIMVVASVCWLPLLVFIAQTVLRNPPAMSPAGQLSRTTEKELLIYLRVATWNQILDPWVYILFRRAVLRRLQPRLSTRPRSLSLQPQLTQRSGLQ", "test": "NVS_GPCR_hTXA2: NovaScreen (NVS) G Protein-Coupled Receptor Assay for human Thromboxane A2 Receptor (TXA2) (AID 2283282)", "summary_of_the_method": "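Filter scintillation counting of bound radioligand, human platelet protein, 1 h exposure. Single-concentration duplicates (25 uM) first, concentration-response follow-up for actives. Binding loss scored against DMSO baseline.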", "values": [{"smiles": "CCSC(C)CC1CC(=O)C(C(CC)=NOC/C=C/Cl)=C(O)C1", "note": "(configuration not stated)", "AC50": "3.42 µM (active)"}, {"smiles": "COP(=S)(OC)Oc1ccc(Sc2ccc(OP(=S)(OC)OC)cc2)cc1", "AC50": "25 µM (active)"}, {"smiles": "C=C(C)C(=O)[O][Sn]([CH2]CCC)([CH2]CCC)[CH2]CCC", "AC50": "5.96 µM (active)"}, {"smiles": "N#CCc1ccc(Cl)cc1", "outcome": "inactive"}, {"smiles": "O=C(O)C(F)(F)C(F)(F)C(F)(F)C(F)(F)C(F)(F)C(F)(F)C(F)(F)C(F)(F)C(F)(F)C(F)(F)F", "outcome": "inactive"}, {"smiles": "COc1ccc(OC)c(C=O)c1", "outcome": "inactive"}, {"smiles": "CCCCCCCCC(=O)NCc1ccc(O)c(OC)c1", "outcome": "inactive"}, {"smiles": "CCNc1nc(NC(C)(C)C)nc(SC)n1", "outcome": "inactive"}, {"smiles": "C(=NC1CCCCC1)=NC1CCCCC1", "AC50": "2.87 µM (active)"}, {"smiles": "CC(=O)[O][Hg][c]1ccccc1", "AC50": "5.62 µM (active)"}, {"smiles": "CC(C)(C)CC(C)(C)c1ccc(O)cc1", "AC50": "43.7 µM (active)"}]}, {"target": "human Orphanin, Opioid Related Nociceptin Receptor 1 (ORL1), OPRL1 (gene 4987) (UniProt P41146)", "sequence (P41146 whole entry, looked up)": "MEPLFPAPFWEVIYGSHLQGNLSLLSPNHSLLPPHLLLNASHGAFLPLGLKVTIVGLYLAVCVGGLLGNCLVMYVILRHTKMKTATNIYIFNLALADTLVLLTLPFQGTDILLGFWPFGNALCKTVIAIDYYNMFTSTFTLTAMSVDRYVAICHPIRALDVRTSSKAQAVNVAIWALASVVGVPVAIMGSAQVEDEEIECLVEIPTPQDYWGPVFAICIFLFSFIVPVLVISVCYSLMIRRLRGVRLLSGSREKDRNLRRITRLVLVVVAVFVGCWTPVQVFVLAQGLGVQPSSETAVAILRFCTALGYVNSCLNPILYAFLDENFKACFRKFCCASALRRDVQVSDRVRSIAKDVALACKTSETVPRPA", "test": "NVS_GPCR_hORL1: NovaScreen (NVS) G Protein-Coupled Receptor Assay for human Orphanin, Opioid Related Nociceptin Receptor 1 (ORL1) (AID 2283283)", "summary_of_the_method": "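Filter-based radioligand displacement with receptor extracted from HEK293 cells, read 1 hour after dosing by scintillation counting. Duplicate single-point screen at 25 uM; qualifying chemicals then run in concentration-response to 50 uM, analysed relative to DMSO.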", "values": [{"smiles": "Clc1ccc(C2(Cn3cncn3)CC(Br)CO2)c(Cl)c1", "note": "(configuration not stated)", "outcome": "inactive"}, {"smiles": "C=C(C)C(=O)[O][Sn]([CH2]CCC)([CH2]CCC)[CH2]CCC", "AC50": "1.39 µM (active)"}, {"smiles": "CC(=O)[O][Hg][c]1ccccc1", "AC50": "0.473 µM (active)"}]}, {"target": "mouse Cholecystokinin, CCK1 Receptor (CCKA), Cckar (gene 12425) (UniProt O08786)", "sequence (O08786 whole entry, looked up)": "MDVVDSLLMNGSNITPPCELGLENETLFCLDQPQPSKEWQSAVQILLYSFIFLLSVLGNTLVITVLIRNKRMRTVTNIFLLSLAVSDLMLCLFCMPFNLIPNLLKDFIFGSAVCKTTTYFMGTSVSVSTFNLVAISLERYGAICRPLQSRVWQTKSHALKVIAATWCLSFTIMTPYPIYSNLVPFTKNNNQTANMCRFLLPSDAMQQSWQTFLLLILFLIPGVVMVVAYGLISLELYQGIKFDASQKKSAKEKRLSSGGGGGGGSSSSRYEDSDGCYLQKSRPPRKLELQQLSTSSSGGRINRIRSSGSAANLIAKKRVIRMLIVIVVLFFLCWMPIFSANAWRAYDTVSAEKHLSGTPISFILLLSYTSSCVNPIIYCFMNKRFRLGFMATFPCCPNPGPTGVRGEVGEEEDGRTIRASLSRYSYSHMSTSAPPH", "test": "NVS_GPCR_mCCKAPeripheral: NovaScreen (NVS) G Protein-Coupled Receptor Assay for mouse Cholecystokinin, CCK1 Receptor (CCKA) (AID 2283285)", "summary_of_the_method": "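Radioligand competitive displacement on mouse pancreatic membranes, 2 h incubation; filter-based scintillation counting, loss of signal versus DMSO. Single-concentration screen at 25 uM in duplicate, actives retested in concentration-response up to 50 uM.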", "values": [{"smiles": "O=C1C2(Cl)C3(Cl)C4(Cl)C(Cl)(Cl)C5(Cl)C3(Cl)C1(Cl)C5(Cl)C24Cl", "note": "(configuration not stated)", "outcome": "inactive"}, {"smiles": "C=C(C)C(=O)[O][Sn]([CH2]CCC)([CH2]CCC)[CH2]CCC", "AC50": "0.281 µM (active)"}, {"smiles": "CC(=O)[O][Hg][c]1ccccc1", "AC50": "1.65 µM (active)"}, {"smiles": "CC(C)(C)CC(C)(C)c1ccc(O)cc1", "AC50": "12 µM (active)"}]}, {"target": "rat Serotonin, 5-Hydroxytryptamine Receptor 1 (5HT1), Non-Selective Binding, Htr1a (gene 24473) (UniProt P19327)", "sequence (P19327 whole entry, looked up)": "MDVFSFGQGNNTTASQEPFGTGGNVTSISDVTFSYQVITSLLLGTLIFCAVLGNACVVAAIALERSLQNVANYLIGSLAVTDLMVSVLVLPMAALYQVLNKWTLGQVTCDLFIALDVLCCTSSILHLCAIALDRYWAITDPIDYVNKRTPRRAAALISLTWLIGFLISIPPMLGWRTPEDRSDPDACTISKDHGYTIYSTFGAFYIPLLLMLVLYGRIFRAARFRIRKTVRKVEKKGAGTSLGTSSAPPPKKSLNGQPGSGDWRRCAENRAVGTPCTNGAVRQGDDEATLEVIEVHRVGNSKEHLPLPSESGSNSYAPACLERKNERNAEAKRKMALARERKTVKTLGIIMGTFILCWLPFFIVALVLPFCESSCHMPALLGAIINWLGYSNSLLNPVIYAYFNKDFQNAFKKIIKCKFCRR", "test": "NVS_GPCR_r5HT1_NonSelective: NovaScreen (NVS) G Protein-Coupled Receptor Assay for rat Serotonin, 5-Hydroxytryptamine Receptor 1 (5HT1), Non-Selective Binding (AID 2283286)", "summary_of_the_method": "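Rat cortical membranes, radioligand displacement, 1 h incubation, read by filter scintillation. Primary screen in duplicate at 25 uM. Hits (e.g. ≥30% inhibition) went to concentration-response up to 50 uM, fitted as loss of binding versus DMSO.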", "values": [{"smiles": "COc1cc(-c2ccc(N)c(OC)c2)ccc1N", "AC50": "11.8 µM (active) and 12.6 µM (active)"}, {"smiles": "CCC(=O)C(CC(C)N(C)C)(c1ccccc1)c1ccccc1", "note": "(configuration not stated)", "outcome": "inactive"}, {"smiles": "C=C(C)C(=O)[O][Sn]([CH2]CCC)([CH2]CCC)[CH2]CCC", "AC50": "18 µM (active)"}, {"smiles": "CCN1CCC2(CC1)COc1cc3c(cc12)N(C(=O)c1ccc(-c2ccc(-c4nnc(C)o4)cc2C)cc1)CC3", "outcome": "inactive"}, {"smiles": "CC(=O)[O][Hg][c]1ccccc1", "AC50": "16.4 µM (active)"}]}, {"system": "rabbit Platelet Activating Factor Receptor (PAF), gene 100354046", "test": "NVS_GPCR_rabPAF: NovaScreen (NVS) G Protein-Coupled Receptor Assay for rabbit Platelet Activating Factor Receptor (PAF) (AID 2283287)", "summary_of_the_method": "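Rabbit platelet membrane preparation; radioligand displacement read by filter-based scintillation counting 1 h after dosing, loss of signal versus DMSO. Primary screen in duplicate at 25 uM, actives followed up in concentration series.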", "values": [{"smiles": "C=C(C)C(=O)[O][Sn]([CH2]CCC)([CH2]CCC)[CH2]CCC", "AC50": "6.61 µM (active)"}, {"smiles": "CCN1CCC2(CC1)COc1cc3c(cc12)N(C(=O)c1ccc(-c2ccc(-c4nnc(C)o4)cc2C)cc1)CC3", "AC50": "12.5 µM (active)"}, {"smiles": "CC(=O)[O][Hg][c]1ccccc1", "AC50": "38.4 µM (active)"}]}, {"target": "rat Adrenergic, Alpha 1, Non-selective Receptor (Adra1), Adra1a (gene 29412) (UniProt P43140)", "sequence (P43140 whole entry, looked up)": "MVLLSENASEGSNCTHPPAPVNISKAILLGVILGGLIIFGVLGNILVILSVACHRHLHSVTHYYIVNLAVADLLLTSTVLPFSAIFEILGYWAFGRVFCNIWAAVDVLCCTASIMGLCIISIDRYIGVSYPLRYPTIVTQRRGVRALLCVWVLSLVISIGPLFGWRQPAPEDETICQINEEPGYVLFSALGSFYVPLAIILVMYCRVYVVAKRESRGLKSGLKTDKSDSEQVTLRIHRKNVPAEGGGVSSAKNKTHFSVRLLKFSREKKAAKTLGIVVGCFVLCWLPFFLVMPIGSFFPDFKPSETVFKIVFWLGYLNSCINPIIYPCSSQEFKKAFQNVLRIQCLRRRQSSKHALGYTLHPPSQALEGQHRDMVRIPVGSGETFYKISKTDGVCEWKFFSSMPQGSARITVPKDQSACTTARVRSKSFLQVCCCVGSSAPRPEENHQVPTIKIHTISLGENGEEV", "test": "NVS_GPCR_rAdra1_NonSelective: NovaScreen (NVS) G Protein-Coupled Receptor Assay for rat Adrenergic, Alpha 1, Non-selective Receptor (Adra1) (AID 2283289)", "summary_of_the_method": "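Rat forebrain membranes; radioligand displacement read by filter-based scintillation counting 1 h after dosing. Primary screen in duplicate at 25 uM; hits (e.g. ≥30% inhibition) rerun as concentration–response to 50 uM max. Fitted versus DMSO.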", "values": [{"smiles": "COc1cc(-c2ccc(N)c(OC)c2)ccc1N", "outcome": "inactive"}, {"smiles": "CCC(=O)C(CC(C)N(C)C)(c1ccccc1)c1ccccc1", "note": "(configuration not stated)", "AC50": "18.1 µM (active)"}, {"smiles": "C=C(C)C(=O)[O][Sn]([CH2]CCC)([CH2]CCC)[CH2]CCC", "AC50": "6.86 µM (active)"}, {"smiles": "CCN1CCC2(CC1)COc1cc3c(cc12)N(C(=O)c1ccc(-c2ccc(-c4nnc(C)o4)cc2C)cc1)CC3", "AC50": "11.9 µM (active)"}, {"smiles": "CC(=O)[O][Hg][c]1ccccc1", "AC50": "18.8 µM (active)"}]}]}
